This passage reports outcome and AC50 results from PubChem BioAssay (EPA / NIEHS).

Structures are written as SMILES. Calls of active or inactive are those of the source. How the source made its calls: active means hit-call score of the fitted dose curve at least 0.9, where 1 is the maximum; inactive means score below 0.9.

Read-out in the assay: matrix metalloproteinase-3 (MMP3), MMP3 (gene 4314)
Nature of the assay: LTEA_HepaRG_MMP3: Life Technologies and Expression Analysis (LTEA) Assay for matrix metalloproteinase-3 (MMP3) using HepaRG (AID 2283519). The conditions noted are these: mRNA level, 48 h; actives raise or lower the signal. Here is the method:
LTEA_HepaRG is a cell based, multiplexed-readout assay that uses HepaRG, a human liver cell line, with measurements taken at 48 hours after chemical dosing on a 96-well plate.LTEA_HepaRG_MMP3 is one of 102 assay component(s) measured in the LTEA HepaRG cell culture assay. It is a marker of Fibrosis.Data from the assay component LTEA_HepaRG_MMP3 was analyzed into 1 endpoint. This assay endpoint, LTEA_HepaRG_MMP3, was analyzed with bidirectional fitting relative to DMSO as the negative control and baseline of activity. Using a type of inducible reporter, measures of mRNA induction for gain or loss-of-signal activity can be used to understand regulation of transcription factor activity. To generalize the intended target to other relatable targets, this assay endpoint is annotated to the protease intended target family, where the subfamily is matrix metalloproteinase.
A total of 1060 chemcials from the ToxCast library were tested in eight-point concentration-response experiments. Cell culture and cytotoxicity assays were conducted at Thermo Fisher Scientific's Custom Services facility (Madison, WI). A single lot of human HepaRG cells (Thermo Fisher Scientific, Frederick, MD) was used for the cell culture experiments. 96-well format collagen type I coated plates of human HepaRG cells were prepared using established methods. Briefly, cryopreserved HepaRG cells were thawed, plated at a density of approximately 100,000 cells/well in HepaRG Thaw, Plate, and General Purpose media (HPRG770, Thermo Fisher Scientific), and incubated for 48 hours. 0.5% DMSO was selected as vehicle control to balance the requisite need of DMSO in HepaRG cultures to maintain differentiation (for example, baseline metabolism, proportions of hepatocytes vs. cholangiocytes), while enabling further hepatic receptor pathway activation (for example, PXR and CAR) in response to chemical exposure. 48 hours after plating, the culture medium was replaced with HepaRG Serum-Free Incudtion Media. Cells were exposed to each test chemical in duplicate and maintained in CO2 incubators for another 48 hours. Chemical plates were thawed to room temperature and 200x concentrations of treatment groups were prepared. 8-point conentration-reponse curves were made with the highest exposure at 100 uM, followed by half-log dilutions, all in 0.5% DMSO. Each test plate contained variouse controls, induction positive controls (1mM phenobarbital), cytotoxicity positive controls ([…] aflatoxin B1), vehicle controls (0.5% DMSO), and total lysis controls (0.5% DMSO). Cell morphology images were taken using an Essen IncuCyte FLR automated microscope, with six 96-well plates imaged in about 24 minutes. Images were captured and exported and JPEG files. Spent culture media was transfered to black-well plates for the LDH assay, and remaining media was sorted at -80 C for later use. Cells were treated with RLT buffer and frozen until shipped for gene expression analysis. Total RNA was isolated from the cell suspension in 75 uL of Buffer RLT (Qiagen, Germantown, MD 20874) by Quintiles/Expression Analysis (Durham, NC) using a custom isolation procedure. Total RNA from each plate well was transferred to a preamplification plate. Fluidigm's 96.96 Dynamic ArrayTM (Fluidigm, Amsterdam, the Netherlands) technology was used for gene expression analyses by quantitative reverse transcription polymerase chain reaction (qRT-PCR, performed by Quintiles/Expression Analysis, Durham, NC)89. Standard TaqManTM Assays (Applied Biosystems/ThermoFisher Scientific, Foster City, CA) were used to assess the expression of 93 genes selected based on their selectivity and sensitivity to important hepatic receptors known to be modulated by environmental chemicals; importance in human hepatocyte functionality; and hepatotoxicity. […]
Turning to `Cc1c(C(=O)O)c(O)cc2c1C(=O)c1c(O)c([C@@H]3O[C@H](CO)[C@@H](O)[C@H](O)[C@H]3O)c(O)c(O)c1C2=O`, the compound was classed as inactive.

As for `COc1cc(S(=O)(=O)O)c(C)cc1N=Nc1c(O)ccc2cc(S(=O)(=O)O)ccc12`, the result was inactive.

`FC(F)(F)C(F)(F)C(F)(F)C(F)(F)C(F)(F)C(F)(F)CCI`: the compound was called inactive.

As to `Cc1nc(-c2ccc3c(c2)CCN(CCC2CCC(NC(=O)/C=C/c4ccc(F)cc4)CC2)CC3)no1` (stereo not given), the compound was called inactive.

Consider `CN1CCN(Cc2cc(-c3ccc4[nH]c(=O)oc4c3)co2)[C@@H](c2ccc(F)cc2)C1`, for which the compound was classed as inactive.

In the case of `O=C(O)Cc1ccccc1Nc1c(Cl)cccc1Cl`, the compound was classed as inactive.

`CCNc1cccc(C)c1`: the call was inactive.

Take `CCCCCCCCCCCC(=O)OC`: the result was inactive.

With `CN[C@H]1CC[C@@H](c2ccc(Cl)c(Cl)c2)c2ccc(S(N)(=O)=O)cc21`, the AC50 was 84.1 µM (active).

Take `Cc1ccc(C(C)C)c(O)c1`: the result was inactive.

For `Clc1cc(Cl)c(Cl)cc1Cl`, the call was inactive.

On to `O=[N+]([O-])C(CO)(CO)CO`, for which the compound was called inactive.

On to `CC1(C)NC(=O)NC1=O`, for which the result was inactive.

Regarding `CCCCN(CCCC)CCCC`, the compound was classed as inactive.

Consider `C[C@]12C=CC(=O)C=C1CC[C@@H]1[C@@H]2C(=O)C[C@@]2(C)[C@H]1CC[C@]2(O)C(=O)CO`, for which the compound was classed as inactive.

`CC(=O)Oc1ccccc1C(=O)O`: the outcome was inactive.

For `CCCCc1ccc2c(n1)[C@@H](c1ccc(OC)cc1C[C@H](C)C(=O)O)[C@H](C(=O)O)[C@H]2c1ccc2c(c1)OCO2`, the compound was called inactive.

For `C[Si]1(C)O[Si](C)(C)O[Si](C)(C)O[Si](C)(C)O1`, the compound was classed as inactive.

On to `Oc1ccc2ccccc2c1N=Nc1ccccc1`, for which the result was inactive.

Consider `COC(=O)c1ccc(O)cc1`, for which the outcome was inactive.

As to `O=c1c(O)c(-c2ccc(O)c(O)c2)oc2cc(O)cc(O)c12`, the compound was classed as inactive.

With `Nc1ccc2c(c1)C(=O)c1ccccc1C2=O`, the call was inactive.

Consider `NCC1(Cc2noc(=O)[nH]2)CCCCC1`, for which the compound was called inactive.

For the compound `COc1ccc(C)cc1N`, the call was inactive.

Regarding `Cc1cccc(C)c1O`, the result was inactive.

For `CCOC(=O)CCC(=O)OCC`, the compound was classed as inactive.

As for `CCOC(=O)C(C)(C)Oc1ccc(Cl)cc1`, the compound was called inactive.

On to `COc1cc(C=O)ccc1O`, for which the outcome was inactive.

For `Cc1oc(-c2ccccc2)nc1CCOc1cccc2c1ccn2CCC(=O)O`, the call was inactive.

Turning to `Cc1nc(C)nc(N2C[C@@H](C)N(c3ccnc([C@@H](C)O)n3)[C@@H](C)C2)n1`, the AC50 was 25 µM (active).

As for `NC(=O)Cn1c(=O)cc(CCN2CCN(c3nccc4sccc34)CC2)c2ccc(F)cc21`, the call was inactive.

`CCCCCCCCCCCCCCCCCC(=O)O`: the result was inactive.

As to `CN1CCCC1=O`, the compound was classed as inactive.

Turning to `CCCCCCCCCCCCCO`, the result was inactive.

With `CCCCCCCCCCCCCCCC`, the compound was called inactive.

Take `CCCCCCC(=O)OCC`: the result was inactive.

For the compound `Cc1ccc(C)c(O)c1C`, the result was inactive.

For `O=C(O)CCCCC(=O)O`, the result was inactive.

Consider `CC(C)c1ccc(C(=O)N=C(N)N)cc1S(C)(=O)=O`, for which the AC50 was 1.4 µM (active).

In the case of `CC(C)(C)c1cc(O)c(C(C)(C)C)cc1O`, the AC50 was 50 µM (active).

By AC50 is commonly meant the concentration at which the activity in the assay is half-maximal.
